For 17 compounds, composite z-score and z-score results are on record in PubChem BioAssay.

In assay [1] the test system is Human papillomavirus type 1a protein E7 (residues 44-93). In words: HPV1a E7 fragment binders on microarrays, primary screen, biochemical, small-molecule microarray, residues 44-93, 635 nm fluorescence (AID 1108).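 Further: E7 fragment applied at 1 µg/mL in TBST for 1 h at 4 C; score combines spot fluorescence with its signal to noise ratio.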 The settings on record: small-molecule microarray binding, fluorescence 635 nm; higher = more signal.
Assay [2] is described as follows: modulators of HCV replicon luciferase signal, primary screen, HCV replication inhibitor project, Huh7 cells, luciferase reporter (AID 1109).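 Further: huh7 hepatoma cells harbouring a luciferase neomycin HCV replicon reporter; luciferase luminescence as measure of HCV replicon replication; test concentration not given here.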 The settings on record: 48 h, higher = more signal.
The target in assay [3] is Left-right determination factor 2 (Homo sapiens) (UniProt O00292). In words: LEFTY2 binders on small-molecule microarrays, primary screen, biochemical, small-molecule microarray, 635 nm fluorescence scan (AID 1110). The following applies: LEFTY2 binding, higher = more signal.
Left-right determination factor 2 (Homo sapiens), sequence (O00292 whole entry, looked up): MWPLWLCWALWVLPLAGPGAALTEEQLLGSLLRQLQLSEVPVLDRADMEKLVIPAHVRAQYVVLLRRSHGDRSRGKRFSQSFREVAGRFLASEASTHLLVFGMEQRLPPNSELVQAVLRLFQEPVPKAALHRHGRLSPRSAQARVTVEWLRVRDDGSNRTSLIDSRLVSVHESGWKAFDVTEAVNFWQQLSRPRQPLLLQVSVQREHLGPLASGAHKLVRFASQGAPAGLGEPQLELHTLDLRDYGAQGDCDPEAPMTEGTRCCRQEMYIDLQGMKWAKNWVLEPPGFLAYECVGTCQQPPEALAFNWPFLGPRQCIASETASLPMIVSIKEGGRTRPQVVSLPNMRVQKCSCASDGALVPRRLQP
Assay [4] deals with Calmodulin-1 (Homo sapiens) (UniProt P0DP23). In words: CALM1 binders on microarrays, EGTA buffer, profiling panel, biochemical, small-molecule microarray, Cy5-labelled CALM1 (AID 1111).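 Further: labelled calmodulin applied in Tris saline Tween buffer holding calcium plus EGTA and DTT.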 The following applies: Cy5-CALM1 binding fluorescence, higher = more signal.
For assay [5] the target is unchanged. In words: calcium-bound CALM1 binders on microarrays, profiling panel, artefact control for SMM control-protein annotation, biochemical, small-molecule microarray, Cy5-labelled CALM1, plus calcium (AID 1112).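 Further: score merges spot fluorescence with signal to noise from triplicate slides.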 The following applies: Cy5-CALM1 binding fluorescence, higher = more signal.
A short description of assay [6]: small-molecule microarray binders of probe aWnt5a, primary screen, biochemical, biotinylated probe, 635/667 nm fluorescence (AID 1113).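 Further: score merges 667 nm fluorescence intensity with signal-to-noise per printed feature.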 The settings on record: higher = more signal.
Assay [7] can be described thus: small-molecule microarray binders of probe aShh, primary screen, biochemical, biotinylated probe, 635/667 nm fluorescence (AID 1114).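 Further: probe is biotin-labelled aShh protein from a stem cell growth factor screen; measures binding of labelled protein to compounds printed on the slide; score merges feature fluorescence at 667 nm with signal-to-noise.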 The following applies: higher = more signal.
Assay [8] can be described thus: small-molecule microarray binders of probe aNog, primary screen, biochemical, biotinylated probe, 635/667 nm fluorescence (AID 1115).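 Further: probe is biotinylated aNog protein used at 0.15 µg/mL for 1 h at 4 C; z-score combines 667 nm fluorescence of each spot with its signal to noise.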 The following applies: higher = more signal.
In assay [9] the target is Torsin-1A-interacting protein 1 (Homo sapiens) (UniProt Q5JTV8). In words: LAP1 binders from COS7 cell lysate, primary screen, small-molecule microarray, 635/667 nm fluorescence (AID 1116). The settings on record: COS7-hLAP1 lysate binding, 635 nm fluorescence, higher = more signal.
Torsin-1A-interacting protein 1 (Homo sapiens), sequence (Q5JTV8 whole entry, looked up): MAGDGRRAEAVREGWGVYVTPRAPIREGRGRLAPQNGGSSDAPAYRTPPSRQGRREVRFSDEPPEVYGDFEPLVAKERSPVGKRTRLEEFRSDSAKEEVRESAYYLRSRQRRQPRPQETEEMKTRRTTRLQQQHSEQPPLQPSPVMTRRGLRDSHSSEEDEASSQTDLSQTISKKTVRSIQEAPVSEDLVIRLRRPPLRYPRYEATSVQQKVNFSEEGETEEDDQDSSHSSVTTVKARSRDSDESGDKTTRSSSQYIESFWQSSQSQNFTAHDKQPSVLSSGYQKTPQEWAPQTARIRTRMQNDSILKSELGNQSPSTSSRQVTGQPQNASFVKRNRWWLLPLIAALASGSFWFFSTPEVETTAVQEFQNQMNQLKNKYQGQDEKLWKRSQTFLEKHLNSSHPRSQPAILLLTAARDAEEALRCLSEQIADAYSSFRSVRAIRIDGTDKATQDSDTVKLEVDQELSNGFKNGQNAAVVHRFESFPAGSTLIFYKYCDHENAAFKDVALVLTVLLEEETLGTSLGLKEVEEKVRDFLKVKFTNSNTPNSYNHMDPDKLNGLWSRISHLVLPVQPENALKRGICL
Assay [10] addresses Alpha-bungarotoxin (Bungarus multicinctus) (UniProt P60615). In words: alpha-bungarotoxin binders on microarray, profiling panel, artefact control for SMM control protein annotation, biochemical, small-molecule microarray, Alexa647 label, 635/667 nm fluorescence (AID 1117). The following applies: alpha-BTX-A647 binding fluorescence, higher = more signal.

Alpha-bungarotoxin (Bungarus multicinctus), sequence (P60615 whole entry, looked up): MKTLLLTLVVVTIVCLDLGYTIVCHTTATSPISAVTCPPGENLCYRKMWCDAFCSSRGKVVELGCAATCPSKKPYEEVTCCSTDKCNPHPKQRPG

Consider `[N-]=[N+]=NCc1ccccc1[C@@H]1OC(c2ccc(OCCCO)cc2)=N[C@]1(Cc1ccccc1)C(=O)O`, for which the composite z-score in assay [1] was 1.38; in [3], -0.252; in assay [4], 1.14; in [5] it was 0.518; in [6], -0.0479; in assay [7], 0.0711. In addition, the figures for the composite z-score in [8], in assay [9] and in [10] were -0.419, 0.767 and 0.865, respectively. In addition, in assay [2], the z-score was -0.297.
`O=P(NCC1(CC2(c3ccccc3)CO2)CC1)(c1ccccc1)c1ccccc1` (stereo not given): the composite z-score was -0.498 in assay [1]; -1.79 in [3]; -0.0905 in [4]; 0.388 in [5]; -0.0384 in assay [6]; 0.826 in [7]. For the same compound, the composite z-score in assay [8] is -0.45; in assay [9], -0.225; in assay [10], -0.879. In [2], this compound came in with a z-score of -1.17.
In the case of `O=[N+]([O-])c1ccc(C[n+]2ccc(CCCO)cc2)o1`, the composite z-score was 1.15 in [1]; 0.69 in [3]; 1.2 in assay [4]; 0.561 in [5]; -0.0364 in assay [6]; -0.0035 in assay [7]. In addition, the composite z-score is -0.278 in assay [8], 0.261 in [9] and 1.47 in assay [10]. In addition, the z-score in assay [2] was -0.341.
Turning to `C=CCOC(=O)[C@H]1[C@@H]2C(=O)O[C@@H](c3ccccc3)[C@@H](c3ccccc3)N2[C@@H](c2ccc(OCCOC(=O)[C@@H]3C[C@@H]4C(=O)NCC(=O)N4[C@@H]3c3ccc(O)cc3)cc2)[C@]12C(=O)Nc1ccc(I)cc12`, the composite z-score was 1.37 in [1]; 1.04 in [3]; 1.56 in assay [4]; 0.341 in assay [5]; -0.0519 in assay [6]; 0.131 in [7]. Besides, the composite z-score was -0.412 in [8], 1.14 in assay [9] and 1.52 in assay [10]. The compound also displayed a z-score in assay [2] of -1.59.
Turning to `O=C(NCC(O)CO)[C@@]1(Cc2ccccc2)N=C(c2ccc(OCCCO)cc2)O[C@H]1c1ccccc1` (stereo not given in full), the composite z-score in [1] was 0.546; in assay [3], -1.13; in assay [4], 2.01; in assay [5] it was 1.36; in assay [6] it was -0.241; in assay [7] it was 0.334. For the same compound, the composite z-score is -0.57 in assay [8], 2.48 in [9] and 1.77 in assay [10]. The z-score in assay [2] was -0.99.
Consider `CO[C@H]1O[C@H](CO)[C@@H](OC(=O)Nc2ccccc2-c2ccccc2)[C@H](OC(=O)Nc2ccccc2-c2ccccc2)[C@H]1OC(=O)Nc1ccccc1-c1ccccc1`, for which the composite z-score was 1.05 in assay [1]; 0.591 in assay [3]; 1.08 in [4]; -0.588 in [5]; 0.0321 in [6]; 0.431 in assay [7]. The composite z-score amounted to 0.225 in assay [8], 1.41 in assay [9] and 1.73 in [10]. In addition, the z-score in [2] was -2.43.
In the case of `Cc1ccc(S[C@]2(C(=O)NCC(C)C)CC(=O)N(Cc3ccccc3)[C@@H]2c2ccc(CO)cc2)cc1`, the composite z-score was 0.725 in [1]; -1.83 in [3]; -0.624 in assay [4]; -0.249 in assay [5]; -0.141 in assay [6]; -0.0904 in assay [7]. The composite z-score in [8] was determined as 0.596; in assay [9] it was 0.769; in assay [10], 0.147. For the same compound, the z-score in [2] was -1.99.
As for `COc1cc(CO)cc(I)c1O[C@H]1C=C(C(=O)NCCO)C[C@@H](N(CCc2cccc(F)c2)C(=O)CCC2CCCC2)[C@@H]1O`, the composite z-score in assay [1] is 1.43; in assay [3], 0.195; in [4] it was 2.15; in [5], 2.16; in assay [6], 0.277; in assay [7] it was 0.0952. The composite z-score in [8] is -0.144; in [9], 2.99; in assay [10] it was -0.242. In assay [2], the z-score was -4.65.
As to `CC(C)C(O)C1C=CC2C(=O)N(C)C(=O)C2N1N1CCCCC1` (stereo not given), the composite z-score in [1] is 0.471; in [3], 0.223; in [4] it was 0.372; in assay [5], -0.387; in assay [6] it was -0.0462; in assay [7] it was 0.0723. For the same compound, the composite z-score in assay [8] was 0.693; in assay [9] it was 0.815; in assay [10], 0.502. In assay [2], this compound gave a z-score of 0.279.
With `C=CCN1Cc2ccccc2C[C@@]2(COC(c3ccc(OCCCO)cc3)=N2)C1=O`, the composite z-score is 1.42 in assay [1]; 0.588 in assay [3]; 0.175 in assay [4]; -0.583 in [5]; 0.0633 in assay [6]; 0.13 in [7]. Also, the composite z-score in assay [8] came out at 0.373; in assay [9] it was 1.33; in assay [10] it was 0.34. This compound showed a z-score in [2] of -0.908.
Regarding `CN(C)CCCN1C(=O)[C@@]2(c3ccc([N+](=O)[O-])cc3)CC(=O)N(C3CCCCC3)[C@@H]2c2ccc(CO)cc21`, the composite z-score in [1] is -0.274; in assay [3], 0.0478; in assay [4], -0.126; in assay [5], -0.361; in assay [6], -0.104; in assay [7], -0.304. Moreover, the results for the composite z-score in assay [8], in assay [9] and in assay [10] were -0.118, -1.4 and 0.25, respectively. In [2], this compound had a z-score of -0.493.
Regarding `CN1C(=O)C2C=CC(C(O)C=Cc3ccc([N+](=O)[O-])cc3)N(N3CCCCC3)C2C1=O` (stereo not given), the composite z-score came out at 0.974 in [1]; 0.443 in assay [3]; 2.44 in assay [4]; 0.925 in [5]; 0.613 in assay [6]; 0.926 in [7]. The composite z-score in [8] was 1.66; in assay [9], 0.856; in [10] it was 2.07. For the same compound, the z-score in assay [2] was determined as 0.789.
For the compound `COC(=O)[C@@]1(Cc2ccc(F)cc2)[C@H]2c3cc(C(=O)N(C)C)n(CCc4c[nH]c5ccc(OC)cc45)c3C[C@H]2CN1C(=O)c1ccccc1`, the composite z-score was 1.47 in assay [1]; -0.995 in assay [3]; 1.72 in assay [4]; 1.16 in assay [5]; 0.27 in assay [6]; 0.764 in [7]. The figures for the composite z-score in [8], in assay [9] and in assay [10] were 1.7, 2.15 and 1.04, respectively. This compound showed a z-score in assay [2] of -1.94.
Regarding `COc1ccc(CCNC(=O)[C@@]2(C)c3ccccc3C(=O)N(Cc3ccccc3)[C@H]2c2ccc(CO)cc2)cc1`, the composite z-score in [1] was 1.16; in assay [3] it was 0.449; in assay [4] it was 0.617; in assay [5], -0.703; in [6], 0.0618; in assay [7] it was 0.0141. The figures for the composite z-score in assay [8], in [9] and in [10] were 0.304, 1.56 and 1.78, respectively. Besides, in assay [2], the z-score is -2.06.
Turning to `O=C(CS)NCCCCCNC(=O)[C@H]1C[C@H]2C(=O)N[C@@H](Cc3ccccc3)C(=O)N2[C@H]1c1cccc(OCCO)c1`, the composite z-score in assay [1] was 0.729; in assay [3] it was 1.03; in assay [4], -0.137; in [5] it was -0.358; in [6], 0.0388; in assay [7] it was -0.153. Moreover, the composite z-score was -0.259 in assay [8], 1.12 in assay [9] and 0.656 in assay [10]. Also, the z-score in [2] was -0.24.
As for `CCN(CC)c1ccc(N2CC=CC34O[C@@H]5/C=C\CCC(C)OC(=O)C5[C@H]3C(=O)N(CCCCCCO)[C@@H]4C2=O)cc1` (stereo not given in full), the composite z-score was -0.27 in assay [1]; -0.694 in [3]; -0.423 in assay [4]; -0.304 in assay [5]; -0.13 in assay [6]; -0.223 in assay [7]. In addition, the results for the composite z-score in assay [8], in assay [9] and in assay [10] were -0.16, 0.891 and -1.04, respectively. For the same compound, the z-score in [2] was -0.693.
For `Cc1ccc([C@H]2C(C(=O)O)=C[C@@H](C(C)C)N2S(=O)(=O)c2ccc(C)cc2)cc1`, the composite z-score in [1] was 1.39; in [3], -0.448; in assay [4], 0.995; in assay [5], 0.237; in assay [6], 0.0597; in [7] it was -0.0769. Further, the composite z-score in assay [8] stood at 0.129; in [9], 0.984; in assay [10], 0.11. Moreover, the z-score in assay [2] was found to be 0.58.
